Here are results for one sequence from PMC7862700, “An all-to-all approach to the identification of sequence-specific readers for epigenetic DNA modifications on cytosine”.

Holding throughout (experiment): DAPPL (digital affinity profiling via proximity ligation, sequencing); 10 mM Tris-HCl pH 7.5, 50 mM NaCl, 1 mM DTT, 4% glycerol, room temperature, 30 min; GST-TFs on glutathione beads, 16-mer random dsDNA library, 0.1% formaldehyde crosslink after washing; high values mean tight binding
Assay [1] has as its target T1, FLI1 (Homo sapiens, UniProt Q01543 1-452).
T1 sequence: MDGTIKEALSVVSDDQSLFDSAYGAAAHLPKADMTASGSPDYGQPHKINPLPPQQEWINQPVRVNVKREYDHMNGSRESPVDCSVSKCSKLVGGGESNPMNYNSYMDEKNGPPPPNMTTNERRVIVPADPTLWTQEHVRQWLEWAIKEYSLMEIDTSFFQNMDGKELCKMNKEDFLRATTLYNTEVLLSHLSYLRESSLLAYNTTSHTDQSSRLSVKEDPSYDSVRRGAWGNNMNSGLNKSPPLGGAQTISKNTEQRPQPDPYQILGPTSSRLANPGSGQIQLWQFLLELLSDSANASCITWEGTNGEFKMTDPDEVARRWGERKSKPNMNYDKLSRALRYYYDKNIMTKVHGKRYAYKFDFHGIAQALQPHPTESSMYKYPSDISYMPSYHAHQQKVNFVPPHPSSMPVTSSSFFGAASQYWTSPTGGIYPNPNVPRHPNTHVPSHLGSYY
The note with it: protein: recombinant; tags: N-terminal GST; dsDNA, one strand shown. An outline of the steps: (§1)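 Binding signal is given per hexamer as its read frequency for a factor divided by its frequency in the tag-only sample. GST-fused human transcription factors were expressed in yeast, captured on glutathione beads, barcoded with DNA and pooled with that sample, then incubated with 200 nmole of a 16-mer random double-stranded DNA library in Tris/NaCl/DTT/glycerol buffer for 30 min at room temperature. The pools were then washed, crosslinked, proximity-ligated, amplified by PCR and sequenced on an Illumina NextSeq500.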

Assay [2] deals with T2, ELK1 (Homo sapiens, UniProt P19419 1-428).
T2 sequence: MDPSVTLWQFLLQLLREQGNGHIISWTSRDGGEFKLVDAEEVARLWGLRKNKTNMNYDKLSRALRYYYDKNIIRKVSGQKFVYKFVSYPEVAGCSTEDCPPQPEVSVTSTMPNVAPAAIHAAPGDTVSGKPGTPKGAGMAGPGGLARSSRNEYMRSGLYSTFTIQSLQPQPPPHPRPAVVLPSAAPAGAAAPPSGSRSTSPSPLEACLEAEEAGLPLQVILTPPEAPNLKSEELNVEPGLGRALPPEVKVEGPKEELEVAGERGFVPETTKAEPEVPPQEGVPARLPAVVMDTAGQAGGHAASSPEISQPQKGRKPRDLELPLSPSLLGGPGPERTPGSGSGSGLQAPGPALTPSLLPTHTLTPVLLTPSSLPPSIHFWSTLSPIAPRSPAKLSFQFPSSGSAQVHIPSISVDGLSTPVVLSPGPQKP
The note with it: protein: recombinant; tags: N-terminal GST; dsDNA, one strand shown. An outline of the steps:
as §1

The target of assay [3] is T3, GABPA (Homo sapiens, UniProt Q06546 1-454).
T3 sequence: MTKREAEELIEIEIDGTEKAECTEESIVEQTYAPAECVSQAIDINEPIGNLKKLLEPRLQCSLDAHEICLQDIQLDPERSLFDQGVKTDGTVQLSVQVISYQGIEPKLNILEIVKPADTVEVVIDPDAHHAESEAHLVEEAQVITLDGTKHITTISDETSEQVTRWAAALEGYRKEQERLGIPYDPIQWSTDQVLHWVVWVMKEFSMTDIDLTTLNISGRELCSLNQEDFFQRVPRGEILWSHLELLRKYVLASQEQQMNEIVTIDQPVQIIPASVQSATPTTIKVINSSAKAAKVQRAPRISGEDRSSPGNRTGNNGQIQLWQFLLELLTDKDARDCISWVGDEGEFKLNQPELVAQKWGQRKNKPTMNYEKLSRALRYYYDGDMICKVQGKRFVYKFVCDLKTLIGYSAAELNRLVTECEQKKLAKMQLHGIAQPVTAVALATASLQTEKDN
The note with it: protein: recombinant; tags: N-terminal GST; dsDNA, one strand shown. An outline of the steps:
as §1

Assay [4] deals with T4, ERG (Homo sapiens, UniProt P11308 1-479).
T4 sequence: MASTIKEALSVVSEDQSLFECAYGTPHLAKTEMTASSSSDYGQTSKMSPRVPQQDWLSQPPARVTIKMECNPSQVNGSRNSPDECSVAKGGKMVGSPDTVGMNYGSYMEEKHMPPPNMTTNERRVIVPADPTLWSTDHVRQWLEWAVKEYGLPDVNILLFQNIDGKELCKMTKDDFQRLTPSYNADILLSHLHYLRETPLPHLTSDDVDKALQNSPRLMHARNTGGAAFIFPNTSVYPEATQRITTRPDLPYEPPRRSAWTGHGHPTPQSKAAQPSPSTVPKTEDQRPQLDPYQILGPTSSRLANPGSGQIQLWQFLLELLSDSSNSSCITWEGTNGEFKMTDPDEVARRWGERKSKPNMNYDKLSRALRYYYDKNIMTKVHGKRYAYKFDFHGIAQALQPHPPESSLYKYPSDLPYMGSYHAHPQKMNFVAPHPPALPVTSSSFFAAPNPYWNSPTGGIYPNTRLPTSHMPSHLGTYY
The conditions noted are these: protein: recombinant; tags: N-terminal GST; dsDNA, one strand shown. An outline of the steps:
as §1

Assay [5] concerns the target ELF1 (Homo sapiens, UniProt P32519 1-619). The conditions noted are these: protein: recombinant; tags: N-terminal GST; dsDNA, one strand shown. In a few lines: as §1
In assay [6] the target is T5, EHF (Homo sapiens, UniProt Q9NZC4 1-300).
T5 sequence: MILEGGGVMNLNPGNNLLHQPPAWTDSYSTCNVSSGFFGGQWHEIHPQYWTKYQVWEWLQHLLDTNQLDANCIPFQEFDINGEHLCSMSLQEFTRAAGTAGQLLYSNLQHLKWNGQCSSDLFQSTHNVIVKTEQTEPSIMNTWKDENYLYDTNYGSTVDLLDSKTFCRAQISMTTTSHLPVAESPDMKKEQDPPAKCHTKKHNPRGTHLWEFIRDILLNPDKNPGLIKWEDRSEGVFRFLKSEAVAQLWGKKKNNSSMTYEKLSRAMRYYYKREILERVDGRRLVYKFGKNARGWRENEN
The note with it: protein: recombinant; tags: N-terminal GST; dsDNA, one strand shown. An outline of the steps: as §1

The target of assay [7] is SPI1 (Homo sapiens, UniProt P17947 1-270). The conditions noted are these: protein: recombinant; tags: N-terminal GST; dsDNA, one strand shown. An outline of the steps: as §1
Assay [8] addresses SPIB (Homo sapiens, UniProt Q01892 1-262). The note with it: protein: recombinant; tags: N-terminal GST; dsDNA, one strand shown. An outline of the steps: as §1
In assay [9] the target is T6, ELK3 (Homo sapiens, UniProt P41970 1-407).
T6 sequence: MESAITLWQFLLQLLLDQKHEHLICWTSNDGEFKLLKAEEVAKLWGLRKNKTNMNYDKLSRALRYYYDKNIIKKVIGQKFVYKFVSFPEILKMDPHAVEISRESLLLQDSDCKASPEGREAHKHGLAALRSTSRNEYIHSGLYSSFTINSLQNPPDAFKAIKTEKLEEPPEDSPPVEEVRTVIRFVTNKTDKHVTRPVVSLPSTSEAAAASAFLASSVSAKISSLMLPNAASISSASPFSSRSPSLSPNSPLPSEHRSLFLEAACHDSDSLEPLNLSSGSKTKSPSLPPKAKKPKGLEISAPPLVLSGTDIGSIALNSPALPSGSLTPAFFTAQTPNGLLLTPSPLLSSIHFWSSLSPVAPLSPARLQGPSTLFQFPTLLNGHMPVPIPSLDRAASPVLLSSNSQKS
The conditions noted are these: protein: recombinant; tags: N-terminal GST; dsDNA, one strand shown. In a few lines: as §1

Assay [10] deals with T7, FEV (Homo sapiens, UniProt Q99581 1-238).
T7 sequence: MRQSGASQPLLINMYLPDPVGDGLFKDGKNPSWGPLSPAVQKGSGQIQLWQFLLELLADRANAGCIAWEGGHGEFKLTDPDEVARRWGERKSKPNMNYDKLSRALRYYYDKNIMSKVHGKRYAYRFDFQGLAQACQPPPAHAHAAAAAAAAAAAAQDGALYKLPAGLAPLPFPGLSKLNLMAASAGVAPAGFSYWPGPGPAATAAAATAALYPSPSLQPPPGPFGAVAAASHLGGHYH
The conditions noted are these: protein: recombinant; tags: N-terminal GST; dsDNA, one strand shown. In a few lines: as §1

In assay [11] the target is ETV5 (Homo sapiens, UniProt P41161 1-510). The conditions noted are these: protein: recombinant; tags: N-terminal GST; dsDNA, one strand shown. An outline of the steps:
as §1

Assay [12] has as its target HSF1 (Homo sapiens, UniProt Q00613 1-529). The conditions noted are these: protein: recombinant; tags: N-terminal GST; chain copies: 3; dsDNA, one strand shown. An outline of the steps: as §1
Assay [13] has as its target T8, SPIC (Homo sapiens, UniProt Q8N5J4 1-248).
T8 sequence: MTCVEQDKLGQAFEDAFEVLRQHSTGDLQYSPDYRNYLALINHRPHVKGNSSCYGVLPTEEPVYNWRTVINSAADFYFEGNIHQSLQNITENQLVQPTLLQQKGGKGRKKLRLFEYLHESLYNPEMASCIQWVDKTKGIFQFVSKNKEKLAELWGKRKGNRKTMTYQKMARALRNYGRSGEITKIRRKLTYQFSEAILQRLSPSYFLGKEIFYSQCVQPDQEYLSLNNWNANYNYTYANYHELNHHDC
The conditions noted are these: protein: recombinant; tags: N-terminal GST; dsDNA, one strand shown. In a few lines: as §1

For assay [14], the target named is ELF4 (Homo sapiens, UniProt Q99607 1-663). The conditions noted are these: protein: recombinant; tags: N-terminal GST; dsDNA, one strand shown. An outline of the steps:
as §1

Assay [15] deals with T9, ELK4 (Homo sapiens, UniProt P28324-2 1-405).
T9 sequence: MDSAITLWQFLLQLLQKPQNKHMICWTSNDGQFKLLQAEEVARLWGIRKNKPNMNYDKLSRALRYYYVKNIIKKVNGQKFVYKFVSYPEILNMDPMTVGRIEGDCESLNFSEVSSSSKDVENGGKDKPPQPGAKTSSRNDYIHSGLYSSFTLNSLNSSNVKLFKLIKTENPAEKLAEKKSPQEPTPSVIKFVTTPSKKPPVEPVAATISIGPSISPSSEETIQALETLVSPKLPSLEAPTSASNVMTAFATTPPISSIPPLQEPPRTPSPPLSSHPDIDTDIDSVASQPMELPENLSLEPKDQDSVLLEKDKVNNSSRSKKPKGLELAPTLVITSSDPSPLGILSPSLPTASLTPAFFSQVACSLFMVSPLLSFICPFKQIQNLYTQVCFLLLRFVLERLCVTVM
The note with it: protein: recombinant; tags: N-terminal GST; dsDNA, one strand shown. An outline of the steps: as §1

The target of assay [16] is T10, ETV2 (Homo sapiens, UniProt O00321 1-342).
T10 sequence: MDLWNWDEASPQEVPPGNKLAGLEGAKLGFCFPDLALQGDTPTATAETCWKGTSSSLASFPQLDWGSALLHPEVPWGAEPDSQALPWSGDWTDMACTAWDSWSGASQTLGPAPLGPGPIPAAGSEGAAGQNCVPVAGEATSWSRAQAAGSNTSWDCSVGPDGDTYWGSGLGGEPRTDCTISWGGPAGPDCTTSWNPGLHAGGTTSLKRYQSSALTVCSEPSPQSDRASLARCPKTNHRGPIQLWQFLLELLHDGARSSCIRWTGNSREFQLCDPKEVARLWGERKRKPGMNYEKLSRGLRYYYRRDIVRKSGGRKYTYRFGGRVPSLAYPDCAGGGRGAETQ
The note with it: protein: recombinant; tags: N-terminal GST; dsDNA, one strand shown. In a few lines: as §1

For assay [17], the target named is T11, ELF3 (Homo sapiens, UniProt P78545 1-371).
T11 sequence: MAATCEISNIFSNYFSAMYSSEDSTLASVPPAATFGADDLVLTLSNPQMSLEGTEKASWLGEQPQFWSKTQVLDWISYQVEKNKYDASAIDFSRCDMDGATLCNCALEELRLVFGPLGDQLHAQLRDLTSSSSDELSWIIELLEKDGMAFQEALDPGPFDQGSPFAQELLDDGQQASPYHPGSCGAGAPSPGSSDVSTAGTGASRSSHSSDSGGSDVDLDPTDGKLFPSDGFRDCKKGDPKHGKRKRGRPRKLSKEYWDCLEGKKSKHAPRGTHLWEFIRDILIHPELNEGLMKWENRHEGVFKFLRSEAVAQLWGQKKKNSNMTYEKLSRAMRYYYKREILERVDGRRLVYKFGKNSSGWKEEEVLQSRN
The conditions noted are these: protein: recombinant; tags: N-terminal GST; dsDNA, one strand shown. In a few lines: as §1

For assay [18], the target named is CRX (Homo sapiens, UniProt O43186 1-299). The note with it: protein: recombinant; tags: N-terminal GST; dsDNA, one strand shown. In a few lines: as §1
CRX, sequence (O43186 whole entry): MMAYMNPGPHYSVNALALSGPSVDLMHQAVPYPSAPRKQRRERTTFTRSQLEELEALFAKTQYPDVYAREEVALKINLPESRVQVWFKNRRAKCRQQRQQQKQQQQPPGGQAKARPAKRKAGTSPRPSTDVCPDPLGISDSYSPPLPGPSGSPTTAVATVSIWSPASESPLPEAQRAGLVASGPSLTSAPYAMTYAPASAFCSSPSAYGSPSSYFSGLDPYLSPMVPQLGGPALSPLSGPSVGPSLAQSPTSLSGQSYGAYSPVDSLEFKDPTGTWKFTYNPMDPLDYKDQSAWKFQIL
Assay [19] addresses ETV1 (Homo sapiens, UniProt P50549 1-477). The note with it: protein: recombinant; tags: N-terminal GST; dsDNA, one strand shown. An outline of the steps:
as §1

SPIB, sequence (Q01892 whole entry): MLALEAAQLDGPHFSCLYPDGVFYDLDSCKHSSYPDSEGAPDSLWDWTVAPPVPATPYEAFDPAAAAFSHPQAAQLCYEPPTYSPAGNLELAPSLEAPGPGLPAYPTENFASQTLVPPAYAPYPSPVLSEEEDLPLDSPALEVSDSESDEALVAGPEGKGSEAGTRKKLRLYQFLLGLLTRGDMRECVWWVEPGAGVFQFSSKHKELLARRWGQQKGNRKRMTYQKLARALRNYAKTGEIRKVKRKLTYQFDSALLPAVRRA
HSF1, sequence (Q00613 whole entry): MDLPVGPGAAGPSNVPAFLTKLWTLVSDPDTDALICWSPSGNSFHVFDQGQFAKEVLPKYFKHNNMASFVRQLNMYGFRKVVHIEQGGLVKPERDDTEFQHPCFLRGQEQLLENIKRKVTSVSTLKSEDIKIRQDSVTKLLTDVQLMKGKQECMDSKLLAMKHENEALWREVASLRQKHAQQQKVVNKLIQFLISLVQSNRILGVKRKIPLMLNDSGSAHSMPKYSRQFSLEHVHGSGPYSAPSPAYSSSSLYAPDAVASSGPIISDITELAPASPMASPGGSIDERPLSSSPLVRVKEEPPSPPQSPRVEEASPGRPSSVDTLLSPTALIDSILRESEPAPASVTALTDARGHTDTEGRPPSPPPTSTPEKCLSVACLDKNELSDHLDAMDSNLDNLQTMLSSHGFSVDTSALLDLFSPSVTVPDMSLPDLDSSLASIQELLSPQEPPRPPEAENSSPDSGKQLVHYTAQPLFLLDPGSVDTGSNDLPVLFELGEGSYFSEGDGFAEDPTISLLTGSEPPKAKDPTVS
ELF1, sequence (P32519 whole entry): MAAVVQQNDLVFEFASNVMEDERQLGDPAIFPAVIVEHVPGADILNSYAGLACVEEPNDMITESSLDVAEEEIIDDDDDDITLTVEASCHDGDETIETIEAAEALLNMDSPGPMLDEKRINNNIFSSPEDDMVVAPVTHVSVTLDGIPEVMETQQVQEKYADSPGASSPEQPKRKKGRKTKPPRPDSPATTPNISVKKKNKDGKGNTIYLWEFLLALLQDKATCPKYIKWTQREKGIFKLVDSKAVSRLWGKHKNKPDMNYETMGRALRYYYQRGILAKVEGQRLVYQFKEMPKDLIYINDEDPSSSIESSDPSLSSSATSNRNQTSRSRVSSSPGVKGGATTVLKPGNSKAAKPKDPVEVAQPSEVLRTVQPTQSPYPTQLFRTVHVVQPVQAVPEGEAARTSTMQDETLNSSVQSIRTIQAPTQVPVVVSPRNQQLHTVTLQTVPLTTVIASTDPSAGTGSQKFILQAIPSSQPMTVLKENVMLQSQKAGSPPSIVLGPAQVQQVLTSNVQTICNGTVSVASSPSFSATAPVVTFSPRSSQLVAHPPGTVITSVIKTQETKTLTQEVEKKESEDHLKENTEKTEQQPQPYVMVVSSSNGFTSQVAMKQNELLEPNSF
ETV1, sequence (P50549 whole entry): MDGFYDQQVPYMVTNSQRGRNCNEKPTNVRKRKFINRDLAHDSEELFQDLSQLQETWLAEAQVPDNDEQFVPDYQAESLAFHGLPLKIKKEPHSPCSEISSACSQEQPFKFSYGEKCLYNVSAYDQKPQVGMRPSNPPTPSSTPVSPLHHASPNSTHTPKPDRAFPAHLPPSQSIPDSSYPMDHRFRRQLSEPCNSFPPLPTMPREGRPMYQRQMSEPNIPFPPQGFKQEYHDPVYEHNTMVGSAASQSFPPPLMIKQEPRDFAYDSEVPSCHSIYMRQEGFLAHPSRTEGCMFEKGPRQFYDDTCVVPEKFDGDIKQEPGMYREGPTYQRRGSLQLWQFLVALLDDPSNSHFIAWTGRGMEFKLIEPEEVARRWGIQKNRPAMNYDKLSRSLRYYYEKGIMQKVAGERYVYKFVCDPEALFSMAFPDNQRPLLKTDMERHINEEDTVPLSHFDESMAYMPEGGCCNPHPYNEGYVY
ETV5, sequence (P41161 whole entry): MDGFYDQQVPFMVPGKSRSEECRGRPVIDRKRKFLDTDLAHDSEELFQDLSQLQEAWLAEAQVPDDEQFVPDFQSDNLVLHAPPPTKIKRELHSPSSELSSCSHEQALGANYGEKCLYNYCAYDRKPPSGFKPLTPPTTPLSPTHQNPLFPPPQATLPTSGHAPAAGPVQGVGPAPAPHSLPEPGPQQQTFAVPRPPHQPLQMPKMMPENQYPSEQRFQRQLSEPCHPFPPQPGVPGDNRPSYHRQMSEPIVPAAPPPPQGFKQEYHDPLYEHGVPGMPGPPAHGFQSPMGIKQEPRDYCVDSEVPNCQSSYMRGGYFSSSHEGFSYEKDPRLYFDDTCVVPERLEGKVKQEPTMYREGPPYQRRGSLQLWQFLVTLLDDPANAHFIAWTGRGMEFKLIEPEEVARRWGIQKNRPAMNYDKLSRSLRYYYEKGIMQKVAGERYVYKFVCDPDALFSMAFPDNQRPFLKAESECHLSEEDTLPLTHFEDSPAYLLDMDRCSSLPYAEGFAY
ELF4, sequence (Q99607 whole entry): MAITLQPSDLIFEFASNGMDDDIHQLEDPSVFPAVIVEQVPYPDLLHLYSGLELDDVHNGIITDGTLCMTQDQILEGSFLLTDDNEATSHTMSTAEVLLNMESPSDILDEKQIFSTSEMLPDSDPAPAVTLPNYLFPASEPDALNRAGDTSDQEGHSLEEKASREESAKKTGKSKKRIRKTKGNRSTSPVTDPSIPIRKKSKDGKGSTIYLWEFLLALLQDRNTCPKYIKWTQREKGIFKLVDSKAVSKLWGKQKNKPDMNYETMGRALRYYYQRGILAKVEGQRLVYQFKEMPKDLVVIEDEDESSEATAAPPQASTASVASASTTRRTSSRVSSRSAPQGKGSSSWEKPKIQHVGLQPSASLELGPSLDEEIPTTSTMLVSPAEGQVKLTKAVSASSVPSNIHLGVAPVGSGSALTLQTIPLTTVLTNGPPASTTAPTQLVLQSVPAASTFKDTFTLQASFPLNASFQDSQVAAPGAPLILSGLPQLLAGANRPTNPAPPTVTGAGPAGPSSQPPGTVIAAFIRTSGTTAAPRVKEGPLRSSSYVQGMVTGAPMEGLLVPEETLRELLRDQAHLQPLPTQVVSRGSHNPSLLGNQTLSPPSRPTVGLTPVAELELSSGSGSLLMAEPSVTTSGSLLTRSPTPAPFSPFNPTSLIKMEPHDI

In the case of CCCACG, the binding signal in assay [1] was 1.17 fold enrichment (6-mer frequency, TF over GST control); in assay [2] it was 1.2 fold enrichment (6-mer frequency, TF over GST control); in [3] it was 1.26 fold enrichment (6-mer frequency, TF over GST control); in assay [4], 1.09 fold enrichment (6-mer frequency, TF over GST control); in assay [5], 1.19 fold enrichment (6-mer frequency, TF over GST control); in assay [6], 1.2 fold enrichment (6-mer frequency, TF over GST control). In addition, the binding signal in [7] was 1.08 fold enrichment (6-mer frequency, TF over GST control); in assay [8], 1.16 fold enrichment (6-mer frequency, TF over GST control); in [9] it was 1.29 fold enrichment (6-mer frequency, TF over GST control); in assay [10], 1.13 fold enrichment (6-mer frequency, TF over GST control); in [11], 1.22 fold enrichment (6-mer frequency, TF over GST control); in [12], 1.01 fold enrichment (6-mer frequency, TF over GST control). Also, the binding signal in [13] was 1.22 fold enrichment (6-mer frequency, TF over GST control); in assay [14], 1.27 fold enrichment (6-mer frequency, TF over GST control); in [15] it was 1.25 fold enrichment (6-mer frequency, TF over GST control); in assay [16] it was 1.01 fold enrichment (6-mer frequency, TF over GST control); in assay [17] it was 1.21 fold enrichment (6-mer frequency, TF over GST control); in [18], 1 fold enrichment (6-mer frequency, TF over GST control). Besides, the binding signal in assay [19] is 1.06 fold enrichment (6-mer frequency, TF over GST control).
